The campaign covered roughly 230,000 compounds. About 1,000 (0.43%) were called active. Where a call stands in place of a potency, no number is given. This excerpt belongs to a sample that is enriched for actives. Values without a mark were called inactive. The call rests on the fitted dose curve; in most records, active means well fitted inhibition curve with a large enough effect (not every such curve was filed as active); inactive means no such curve, though single readings can be large or run the other way.
What follows are compounds tested against Guanine nucleotide-binding protein G(i) subunit alpha-1 (Homo sapiens) (UniProt P63096) (assay: qHTS Assay for Inhibitors of RGS12 GoLoco Motif Activity (Red Fluorophore)). Settings: Gai1:RGS12 GoLoco peptide FP, rhodamine, 10 min; series mostly up to 61.6 µM.
Chain of Guanine nucleotide-binding protein G(i) subunit alpha-1 (Homo sapiens) (P63096 whole entry, looked up): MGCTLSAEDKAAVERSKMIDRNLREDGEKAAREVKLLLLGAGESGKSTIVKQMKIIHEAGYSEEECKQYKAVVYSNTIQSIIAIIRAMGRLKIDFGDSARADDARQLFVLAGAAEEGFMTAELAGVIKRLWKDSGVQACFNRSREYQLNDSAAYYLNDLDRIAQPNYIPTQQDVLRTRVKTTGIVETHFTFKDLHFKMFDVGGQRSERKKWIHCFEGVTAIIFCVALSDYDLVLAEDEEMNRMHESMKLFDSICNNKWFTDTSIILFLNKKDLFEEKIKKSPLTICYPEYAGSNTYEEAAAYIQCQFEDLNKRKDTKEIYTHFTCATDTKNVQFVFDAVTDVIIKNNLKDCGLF
Source text: Assay Submitter: Siderovski, David P, University of North Carolina at Chapel Hill
Screening Center PI: Austin, C.P.
Screening Center: NIH Chemical Genomics Center [NCGC]
G-protein-coupled receptors (GPCRs) are major targets for drug discovery. The regulator of G-protein signaling (RGS)-protein family has important roles in GPCR signal transduction. RGS proteins contain a conserved RGS-box, which is often accompanied by other signaling regulatory elements. RGS proteins accelerate the deactivation of G proteins to reduce GPCR signaling; however, some also have an effector function and transmit signals. Combining GPCR agonists with RGS inhibitors should potentiate responses, and could markedly increase the agonist's regional specificity. The diversity of RGS proteins with highly localized and dynamically regulated distributions in brain makes them attractive targets for pharmacotherapy of central nervous system disorders. […] A complex of Gai1 and fluorescently labeled G-alpha-binding peptide (the "GoLoco motif") derived from RGS12 is incubated with library members. Inhibitors of the binding are detected by a decrease in the fluorescence polarization (FP) of the fluorophore. Protein was supplied by Prof. David Siderovski, University of North Carolina at Chapel Hill.
Assay Buffer: 10 mM Tris-HCl, 150 mM NaCl, 0.1 mM GDP (prepared fresh), and 0.05% NP40 at pH 7.5.
15 nM Rhodamine labeled peptide/25 nM protein in columns 1, 2, 5 - 48. Titration of unlabeled peptide control ([H][…][NH2], custom synthesized and HPLC-purified by Tufts University Core Facility) from 20 mM, then 1:2 dilution, 16-point in duplicate, pin-transferred to column 2, rows 1 to 32. Column 1 is neutral.
Rhodamine-labeled peptide (Rhodamine-[…]-NH2) was custom-synthesized and HPLC-purified by Invitrogen (Carlsbad, CA).
Four uL of reagents were dispensed to 1536-well Greiner black solid-bottom plates. Compounds and controls (23 nL) were transferred via Kalypsys PinTool. The plates were incubated for 10 min at room temperature, and then read on ViewLux (Perkin-Elmer) High-throughput CCD imager using BODIPY for the rhodamine-labeled decapeptide probe. During dispense, reagent bottles were kept submerged into 4 deg C water bath and all liquid lines were covered with aluminum foil to minimize probe and protein degradation. All screening operations were performed on a Kalypsys robotic system (Kalypsys, Inc., San Diego, CA) containing one RX-130 and two RX-90 anthropomorphic robotic arms.
Further: nearly all actives have a fitted effect of over 30% in size.
Potency means the concentration at half of the fitted maximal effect.

Compound	Potency	activity, negative = inhibition
CCOC(=O)c1cnc(SC)nc1Sc1ccc(Cl)cc1Cl	inactive	–
CCOC(=O)C1=NO[C@@]2(C=C(Br)C(=O)[C@H]3O[C@H]32)C1	inactive	–
C=CC(=O)OCCOCCOCCOCCOC(=O)C=C	inactive	–
NCCCCC(N)C(=O)O (centres undefined)	inactive	–
Cc1ccc(Nc2cc(C)nc3c(C)ccc([N+](=O)[O-])c23)cc1	inactive	–
C[N+](C)(C)CCNC(=O)c1c(O)c2c([nH]c1=O)CCCC2	1.12 µM (active)	–
Cc1ccc(CCCOC(=O)C[N+]2(C)CCCCC2)cc1	inactive	–
O=P(O)(O)OC[C@H](O)CO	inactive	–
COc1cccc(NC(=O)CN(C)C(=O)/C=C/c2cc(OC)ccc2OC)c1	inactive	–
O=C1CC(c2ccccc2)=NN1c1ccc([N+](=O)[O-])cc1	inactive	–
O=c1[nH]c2ccccc2n2c(-c3ccccc3)nnc12	12.6 µM (active)	–
Cc1nn(-c2cc(Cl)ccc2N)c(=O)c2ccccc12	inactive	–
O=C(Nc1ccc(O)cc1)c1ccccc1O	inactive	–
CCO[C@H]1OC(C(=O)NCc2ccccc2)=C[C@@H](c2coc3ccccc3c2=O)[C@@H]1CCCO	inactive	–
CC1(C)OC(=O)N2CCc3ccccc3C21C (centres undefined)	inactive	–
COc1cccc(-c2cc(=O)c3cc(NC(=O)c4ccc(C)cc4)ccc3[nH]2)c1	inactive	–
CCOC(=O)c1ccc(NC(=O)CSc2nnc(COc3ccccc3OC)n2C)cc1	inactive	–
CC1=C/C(=N\OS(=O)(=O)c2ccccc2)C=CC1=O	28.2 µM (active)	–
COc1ncnc2c1N=C1CC(C)(C)CC(N)=C1S2	25.1 µM (active)	–
Cc1ccccc1-n1nnnc1SCCCC(=O)c1ccc(F)cc1	inactive	–
Cc1cccc(-n2c(=O)c3c(C)c(C)sc3n(CC(N)=O)c2=O)c1	inactive	–
CN(C)C(=O)c1nc2ccc(Cl)cn2c1CNCc1cccc(OC(F)(F)F)c1	inactive	–
N=C1C(c2nc3ccccc3s2)=C(O)CN1NC(=O)c1ccc([N+](=O)[O-])cc1	inactive	–

Compound	Potency	activity, negative = inhibition
COCCOC(=O)c1sc(=S)n(CCOC)c1N	12.6 µM (active)	–
C=CC(=O)c1ccc2ccccc2c1	inactive	–
Clc1ccc(CSc2nnc3c(n2)[nH]c2ccccc23)cc1	inactive	–
Cc1cccc(Br)c1	inactive	–
O=c1[nH]c(=O)c2nc3ccccc3nc2[nH]1	inactive	–
CCN1C(=O)c2cccc3c(N)ccc1c23	inactive	–
O=[N+]([O-])c1c(NCCO)cc(Sc2nc3ccccc3s2)c2nonc12	8.91 µM (active)	–
Cn1nc(C(F)(F)F)cc1C(=O)O	inactive	–
C/C=C(\C)C(=O)OC1C(OC(=O)C2(C)OC2C)c2cc3ccc(=O)oc3cc2OC1(C)C (centres undefined)	inactive	–
N#C/C(=C/c1ccc(N2CCCCC2)o1)C(=O)NCCc1c[nH]c2ccccc12	inactive	–
Cc1ccccc1NC(=S)Nc1cccc([N+](=O)[O-])c1	inactive	–
CC1=C/C(=N\S(=O)(=O)c2ccccc2)C(C(C)C)=CC1=O	inactive	–
N#Cc1cccc(CS(=O)(=O)c2nnnn2-c2cc(C(F)(F)F)cc(C(F)(F)F)c2)c1	inactive	–
COc1ccccc1C1CCN(C(=S)Nc2ccc(Br)cc2)CC1	inactive	–
O=C(O)/C=C/c1ccc(OCCCF)cc1	inactive	–
O=c1[nH]c2c(c(=O)n1Cc1ccccc1)CCC2	inactive	–
Cc1cccc([C@H]2[C@@H]3C=CC[C@@H](C)[C@@H]3C(=O)N2Cc2ccccc2)c1	inactive	–
COc1ccc(/C=C(\C#N)C(=O)NCCCn2ccnc2)cc1	inactive	–
Cc1nc2c(c(=O)n1Cc1ccco1)c1nc3ccccc3nc1n2Cc1ccccc1	inactive	–
CCOC(=O)C1CCCN(C(=O)COc2ccc(N(C)S(=O)(=O)c3ccc(C)cc3)cc2)C1 (centres undefined)	inactive	–
CCOC(=O)c1ccc(NC(=O)CSc2ncccn2)cc1	2.82 µM (active)	–
COc1ccc(CCCOC(Cn2ccnc2)c2ccc(OC)cc2)cc1 (centres undefined)	inactive	–
Cc1ccc(NC2=C(Cl)C(=O)OC2OC(=O)c2ccccc2C)cc1 (centres undefined)	inactive	–

Compound	Potency	activity, negative = inhibition
CSC(=S)N/N=C/c1c[nH]c2ccccc12	inactive	–
NC(=O)C(=O)N/N=C/c1ccc([N+](=O)[O-])o1	inactive	–
CCOC(=O)c1c(NC(=S)NC)sc2c1CCCC2	inactive	–
CCOC(=O)c1cc2n(c1N)-c1ccccc1C2=O	17.8 µM (active)	–
CCN1/C(=C/c2ccc3ccc(C)cc3[n+]2CC)Sc2ccccc21	0.708 µM (active)	–
C[C@@]12CCC(=O)C=C1CC[C@H]1C2[C@@H](O)C[C@]2(C)[C@@H]1CC[C@@]2(O)C(=O)COC(=O)C1CCCC1 (some centres undefined)	–	-1.69% [at 14.2 µM]
O=c1[nH]cnc2c1c(-c1ccccc1)cn2-c1ccc(F)cc1	inactive	–
O=C1CC(N2CCN(C(c3ccccc3)c3ccccc3)CC2)C(=O)N1 (centres undefined)	inactive	–
CCOc1ccc(N=NS(=O)(=O)O)cc1	–	-17.6% [at 14.2 µM]
CCCc1ccc(-c2c(C)sc(NC(=O)c3ccnn3C)c2C#N)cc1	inactive	–
COc1ccc2c(c1)C(=C(C#N)C#N)C(=O)N2CCc1ccccc1	inactive	–
Cc1ccccc1-c1n[nH]c(=S)n1/N=C/c1ccc(-c2ccccc2Br)o1	inactive	–
N#Cc1ccsc1NC(=O)CN1CCN(S(=O)(=O)c2cc(Cl)ccc2Cl)CC1	inactive	–
COC(C(=O)Nc1ccc(S(=O)(=O)Nc2ccc(C)c(C)c2)cc1)c1ccccc1 (centres undefined)	inactive	–
COC(=O)CCCCCN1C(=O)NC(c2ccc(-c3ccccc3)cc2)C(C(=O)OCc2ccccc2)=C1C (centres undefined)	inactive	–
CCc1ccc(-n2c(SCc3cc(=O)n4cc(Br)ccc4n3)nc3[nH]ncc3c2=O)cc1	inactive	–
COc1ccc(OCCC(=O)c2ccc(OC)cc2)cc1	inactive	–
CC(=O)N/N=C(\C)c1ccc(Br)cc1Br	inactive	–
CC1(C)C2CCC1(C)C(OC(=O)c1ccc(O)cc1)C2 (centres undefined)	inactive	–
COC(c1ccccc1)(c1ccccc1)C(Oc1nc(C)cc(C)n1)C(=O)O (centres undefined)	inactive	–
O=C(CSc1nc(-c2ccccc2)cs1)Nc1cccc([N+](=O)[O-])c1	inactive	–
CN1CCN(/N=C2/C(=O)Nc3ccc([N+](=O)[O-])cc32)CC1	inactive	–
Cc1ccc2[nH]c(=O)c(CN(CCCN(C)C)C(=O)Nc3cccc(Cl)c3)cc2c1	inactive	–
